Results filed as inconclusive are left out. Active and inactive are the calls of the source. Unless noted, the call rests on the fitted dose curve; in most records, active means well fitted curve in the direction sought with a large enough effect in the repeat runs; inconclusive means weak or mixed curves; inactive means no such curve, though single readings can be large; an effect the other way counts as inactive or inconclusive.
Experiments:
[1] = qHTS assay to identify small molecule antagonists of the retinoid acid receptor (RAR) signaling pathway - cell viability counter screen (AID 1159551); further: nearly all actives have a fitted effect of over 35% in size
Method in brief: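 C3RL4 RARE-luciferase cells, 1,000/well, incubated overnight, then dosed with compound plus 1 uM retinol (final). After 6 hr at 37 C, viability read by CellTiter-Glo ATP luminescence following 30 min at room temperature.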

[2] = qHTS assay to identify small molecule antagonists of the retinoic acid receptor (RAR) signaling pathway (AID 1159552; further: nearly all actives have a fitted effect of over 50% in size)
Method in brief: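 Using a RARE-driven luciferase construct in C3RL4 cells, retinol at 1 uM final provided the agonist stimulus while compounds were co-applied. After 6 hours at 37 C, luminescence was recorded to flag inhibitors of retinol signaling.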

[3] = qHTS assay to identify small molecule agonists of the retinoic acid receptor (RAR) signaling pathway (AID 1159553); further: potency means the concentration at half of the fitted maximal effect
Method in brief: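 C3RL4 RARE-luciferase cells were seeded at 1,000/well and grown overnight at 37 C, then exposed to compounds for 6 hr at 37 C, 5% CO2. Luciferase reagent was added and luminescence was read after 30 min at room temperature.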

[4] = qHTS assay to identify small molecule antagonists of the estrogen related receptor (ERR) signaling pathway from Tox21 library - cell viability counter screen (AID 1224834); further: nearly all actives have a fitted effect of over 30% in size; further: potency means the concentration at half of the fitted maximal effect
Method in brief: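 ERR reporter cells, 2,000 per well, rested 6 h, then exposed to compound in DMSO for 17.5 hours at 37 C. Viability read as fluorescence after 30 min with CellTiter-Fluor.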

[5] = molecular target: Luciferin 4-monooxygenase (Photinus pyralis) (UniProt P08659); experiment: qHTS assay to identify small molecule inhibitors of firefly luciferase (AID 1224835); further: nearly all actives have a fitted effect of over 25% in size; further: potency means the concentration at half of the fitted maximal effect
Luciferin 4-monooxygenase (Photinus pyralis), sequence (P08659 whole entry, looked up): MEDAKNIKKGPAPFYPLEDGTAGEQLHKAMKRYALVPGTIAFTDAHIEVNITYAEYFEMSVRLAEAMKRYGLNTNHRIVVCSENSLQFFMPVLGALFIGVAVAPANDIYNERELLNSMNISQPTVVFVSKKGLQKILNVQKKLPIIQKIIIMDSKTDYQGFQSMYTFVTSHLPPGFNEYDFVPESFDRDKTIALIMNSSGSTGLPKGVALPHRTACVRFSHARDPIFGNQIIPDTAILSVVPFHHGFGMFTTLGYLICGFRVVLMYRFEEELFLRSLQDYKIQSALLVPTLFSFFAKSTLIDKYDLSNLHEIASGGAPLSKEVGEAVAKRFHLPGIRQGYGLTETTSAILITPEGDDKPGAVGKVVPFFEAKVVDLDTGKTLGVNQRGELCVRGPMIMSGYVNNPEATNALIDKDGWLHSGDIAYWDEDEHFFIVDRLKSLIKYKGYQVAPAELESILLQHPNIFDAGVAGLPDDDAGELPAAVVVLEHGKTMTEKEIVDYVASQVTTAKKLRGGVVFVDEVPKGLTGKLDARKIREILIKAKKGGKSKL
Method in brief: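 Biochemical qHTS: compounds run as interplate titrations against purified firefly enzyme, with D-luciferin and ATP each at its KM concentration. Light output recorded by CCD imaging.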

[6] = qHTS assay to identify small molecule agonists of the constitutive androstane receptor (CAR) signaling pathway - cell viability counter screen (AID 1224836); further: series mostly up to about 92 µM; nearly all actives have a fitted effect of over 45% in size
Method in brief: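 Multiplexed viability check: HepG2-CYP2B6-hCAR cells, 15-point compound dosing, 0.75 uM PK11195 final, 23 h at 37 C, CellTiter-Fluor fluorescence.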

[7] = qHTS assay to identify small molecule antagonists of the constitutive androstane receptor (CAR) signaling pathway - cell viability counter screen (AID 1224837); further: nearly all actives have a fitted effect of over 45% in size; further: potency means the concentration at half of the fitted maximal effect
Method in brief: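 HepG2 cells stably carrying hCAR and CYP2B6-2.2kb reporter, stimulated with 50 nM CITCO and compounds at 15 concentrations for 23 h at 37 C. Viability measured by CellTiter-Fluor fluorescence.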

[8] = molecular target: Nuclear receptor subfamily 1 group I member 3 (Homo sapiens) (UniProt Q14994); experiment: qHTS assay to identify small molecule antagonists of the constitutive androstane receptor (CAR) signaling pathway (AID 1224838); further: nearly all actives have a fitted effect of over 40% in size
Nuclear receptor subfamily 1 group I member 3 (Homo sapiens), sequence (Q14994 whole entry, looked up): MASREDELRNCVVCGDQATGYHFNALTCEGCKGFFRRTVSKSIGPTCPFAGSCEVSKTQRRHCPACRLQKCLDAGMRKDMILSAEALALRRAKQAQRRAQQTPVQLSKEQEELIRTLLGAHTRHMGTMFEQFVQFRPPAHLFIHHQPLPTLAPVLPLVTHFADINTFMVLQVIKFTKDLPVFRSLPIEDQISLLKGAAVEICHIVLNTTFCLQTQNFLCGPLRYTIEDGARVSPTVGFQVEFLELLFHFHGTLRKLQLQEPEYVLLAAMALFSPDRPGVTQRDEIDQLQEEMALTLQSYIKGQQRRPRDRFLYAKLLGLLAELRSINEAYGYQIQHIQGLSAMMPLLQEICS
Method in brief: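 HepG2 cells stably carrying hCAR and a CYP2B6-2.2kb luciferase reporter, seeded 4 hrs before compound (15 concentrations). Stimulated with 50 nM CITCO for 24 hr at 37 C. ONE-Glo luminescence read after 30 min at room temperature.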

[9] = molecular target: Nuclear receptor subfamily 1 group I member 3 (Homo sapiens) (UniProt Q14994); experiment: qHTS assay to identify small molecule agonists of the constitutive androstane receptor (CAR) signaling pathway (AID 1224839); further: nearly all actives have a fitted effect of over 15% in size; further: potency means the concentration at half of the fitted maximal effect
Method in brief: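 Using human hepatoma HepG2 cells engineered with hCAR and a CYP2B6-2.2kb reporter, 15-concentration compound series were incubated 24 h alongside PK11195 at 0.75 uM final, with luminescence quantified afterwards.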

[10] = qHTS assay to identify small molecule antagonists of the estrogen related receptor signaling pathway with the pleiotropic PPARgamma coactivator (PGC) from Tox21 10K library - cell viability counter screen (AID 1224840; active means well fitted cell-killing curve with a large enough effect in the repeat runs, not every such curve was filed as active; further: nearly all actives have a fitted effect of over 40% in size)
Method in brief: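 PGC/ERR cells (2,000/well) plated 6 h, then compound-treated for 17.5 h at 37 C. Viability measured by CellTiter-Fluor fluorescence after 30 min at 37 C, multiplexed with the pathway assay.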

[11] = qHTS assay to identify small molecule antagonists of the estrogen related receptor signaling pathway with the pleiotropic PPARgamma coactivator (PGC) from Tox21 10K library (AID 1224841; call rule not given here; further: series mostly up to about 92 µM; actives are mostly falling curves and most rising ones were filed inactive; nearly all actives have a fitted effect of over 50% in size)
Method in brief: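 PGC/ERR cell line, 2,000 cells/well, pre-incubated 6 hours at 37 C, then exposed to compounds for 18 hours at 37 C; luciferase read with One-Glo luminescence after 30 min at room temperature.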

[12] = qHTS assay to identify small molecule agonists of the estrogen related receptor signaling pathway with the pleiotropic PPARgamma coactivator (PGC) from Tox21 10K library (AID 1224842); further: nearly all actives have a fitted effect of over 15% in size
Method in brief: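 PGC/ERR reporter cell line, 2,000 cells per well, incubated 6 h at 37 C before 23 nL compound in DMSO was added. After 18 h at 37 C, One-Glo luminescence read following 30 min at room temperature.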

[13] = molecular target: Thyrotropin receptor (Homo sapiens) (UniProt P16473); experiment: qHTS assay to identify small molecule agonists of the thyroid stimulating hormone receptor (TSHR) signaling pathway (AID 1224843; calls by dose curve; further: nearly all actives have a fitted effect of over 45% in size)
Thyrotropin receptor (Homo sapiens), sequence (P16473 whole entry, looked up): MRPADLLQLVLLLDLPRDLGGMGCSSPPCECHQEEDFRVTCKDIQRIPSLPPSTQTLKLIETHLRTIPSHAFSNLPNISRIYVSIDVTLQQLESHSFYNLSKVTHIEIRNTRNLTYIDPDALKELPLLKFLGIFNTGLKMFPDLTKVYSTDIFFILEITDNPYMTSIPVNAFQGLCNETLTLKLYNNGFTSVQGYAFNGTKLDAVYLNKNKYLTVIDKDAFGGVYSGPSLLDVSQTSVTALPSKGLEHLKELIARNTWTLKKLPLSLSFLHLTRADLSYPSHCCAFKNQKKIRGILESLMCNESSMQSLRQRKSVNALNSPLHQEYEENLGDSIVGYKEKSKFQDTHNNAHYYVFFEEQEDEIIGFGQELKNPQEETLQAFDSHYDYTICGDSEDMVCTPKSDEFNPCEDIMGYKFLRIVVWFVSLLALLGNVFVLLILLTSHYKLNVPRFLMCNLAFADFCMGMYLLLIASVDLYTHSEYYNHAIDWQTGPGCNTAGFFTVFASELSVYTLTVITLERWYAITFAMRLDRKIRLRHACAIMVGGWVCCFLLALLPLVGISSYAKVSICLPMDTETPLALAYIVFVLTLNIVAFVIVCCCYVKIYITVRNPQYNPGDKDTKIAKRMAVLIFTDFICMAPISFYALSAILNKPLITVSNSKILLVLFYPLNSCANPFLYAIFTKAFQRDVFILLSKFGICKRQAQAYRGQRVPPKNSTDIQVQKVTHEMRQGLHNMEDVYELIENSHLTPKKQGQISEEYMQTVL
Method in brief: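 TSHR-HEK293 cells in agonist mode, 30 min room-temperature step, then cAMP measured by competitive HTRF (cAMP-d2 with anti-cAMP cryptate) after 1 h at room temperature. Tested at 15 concentrations in triplicate.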

[14] = qHTS assay to identify small molecule agonists of the hypoxia (HIF-1) signaling pathway - cell viability counter screen (AID 1224844; calls by dose curve; further: nearly all actives have a fitted effect of over 50% in size)
Method in brief: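 HRE-bla ME-180 cells, 2,000/well in 0.5% dialyzed FBS medium, treated 17 h at 37C with compounds. Viability read in the same wells as the bla reporter, by CellTiter-Glo luminescence after 30 min at room temperature.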

[15] = qHTS assay to identify small molecule antagonists of the estrogen related receptor (ERR) signaling pathway - cell viability counter screen (AID 1224818); further: series mostly up to about 46 µM
Method in brief: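 ERR cells, 2,000 per well, compound added after 6 h and incubated 17.5 h at 37 C. Viability read by CellTiter-Fluor fluorescence after a further 30 min at 37 C.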

[16] = qHTS assay to identify small molecule antagonists of the estrogen related receptor signaling pathway with the pleiotropic PPARgamma coactivator (PGC) cell viability counter screen (AID 1224822; further: series mostly up to about 46 µM)
Method in brief: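 PGC/ERR cells rested 6 h, then compound-treated 17.5 h at 37 C. CellTiter-Fluor added for 30 min at 37 C, viability measured by fluorescence intensity.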

[17] = qHTS assay to identify small molecule antagonists of the estrogen related receptor (ERR) signaling pathway (AID 1224819;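 further: luminescence from an ERR-driven luciferase reporter measured with One-Glo reagent; series mostly up to about 46 µM; nearly all actives have a fitted effect of over 50% in size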)
Method in brief: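 ERR reporter cell line (NTP) plated at 2,000 cells/well, settled 6 h at 37C/5% CO2, then exposed to LOPAC compounds for 18 h at 37C. One-Glo luciferase luminescence read after 30 min at room temperature.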

[18] = qHTS assay to identify small molecule agonists of the estrogen related receptor (ERR) signaling pathway (AID 1224820)
Method in brief: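 Cells: ERR line from NTP, 2,000/well. Pre-incubation 6 h, 37 C/5% CO2. Compound (DMSO) pin transfer, 18 h 37 C. One-Glo, 30 min RT, luminescence.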

Measured: Potency

CCCCOC(=O)CCC(=O)OCCCC
not listed: [15] | [16] | [17] | [18]
inactive: all other assays above

Cc1nnc(-c2ccccc2)c(=O)n1N
not listed: [11] | [12] | [15] | [16] | [17] | [18]
inactive: all other assays above

Nc1ccc2c(c1)Cc1ccccc1-2
inactive: [1] | [2] | [6] | [7] | [8] | [10] | [11] | [14]
active: [3] 10.8 µM | [5] 39.7 µM | [9] 48.3 µM

O=CC=O
not listed: [11] | [12] | [15] | [16] | [17] | [18]
inactive: all other assays above

Cc1nc2ccccc2c(=O)n1-c1ccccc1Cl
inactive: [1] | [2] | [3] | [5] | [8] | [9] | [11] | [12] | [14]
active: [4] 21.2 µM | [7] 16.9 µM

C[N+](C)(C)CC1CO1 (stereo not drawn)
inactive: [1] | [2] | [3] | [4] | [5] | [6] | [7] | [10] | [13] | [14]

N#CC(C#N)=Cc1ccc(O)c(O)c1
active: [3] 26.6 µM
not listed: [11] | [12] | [17] | [18]
inactive: all other assays above

C=CCc1ccc(OC(=O)Cc2ccccc2)c(OC)c1
active: [5] 25.2 µM
inactive: [1] | [2] | [3] | [4] | [7] | [8] | [9] | [10] | [14]

COC(=O)C1(O)c2ccccc2-c2ccccc21
inactive: [1] | [2] | [3] | [4] | [5] | [6] | [7] | [10] | [13] | [14]

CC1(C)CC(=O)CC(C)(C)N1[O]
not listed: [4] | [15] | [16] | [17] | [18]
inactive: all other assays above

CCOP(=O)(SC(C)CC)N1CCSC1=O (stereo not drawn)
not listed: [8] | [11] | [12] | [15] | [16] | [17] | [18]
inactive: all other assays above

CN(C)N
inactive: [1] | [2] | [3] | [4] | [5] | [7] | [10] | [13] | [14]

C=CC(C)(CCC=C(C)C)OC(=O)c1ccccc1N (stereo not drawn)
not listed: [5] | [11] | [12] | [15] | [16] | [17] | [18]
inactive: all other assays above

CCCCCBr
not listed: [11] | [12] | [15] | [16] | [17] | [18]
inactive: all other assays above

Cc1cccc(C)c1NC1=NCCCS1
not listed: [6] | [8] | [9] | [11] | [12]
inactive: all other assays above

CC(Oc1cccc(Cl)c1)C(=O)O (stereo not drawn)
not listed: [11] | [12] | [15] | [16] | [17] | [18]
inactive: all other assays above

C[C@H]1O[C@H](OC2[C@@H](O)[C@@H](O)C(O)[C@H](O)[C@H]2O)[C@@H](N)C[C@@H]1N=C(N)C(=O)O (stereo partly drawn)
not listed: [11] | [12] | [15] | [16] | [17] | [18]
inactive: all other assays above

COCc1cnc(C2=NC(C)(C(C)C)C(=O)N2)c(C(=O)O)c1 (stereo not drawn)
not listed: [11] | [12] | [15] | [16] | [17] | [18]
inactive: all other assays above

C=CC(=O)NC(C)(C)CC(C)=O
not listed: [11] | [12] | [13] | [15] | [16] | [17] | [18]
inactive: all other assays above

O=C(N[C@H]1CN2CCC1CC2)c1ccc2c(c1)OCCO2
not listed: [6] | [15] | [16] | [17] | [18]
inactive: all other assays above
